From the supplement of paper PMC10042075
Structures can show the parent of a compound that is named as a salt.

Test system: LASCPC-01
Assay: cell viability relative to DMSO control (fraction); higher = less growth inhibition (more viable cells)
Conditions: 2 µM; 72 h
Procedure: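 High-throughput single-dose screen in the LASCPC-01 NEPC cell line in 384-well plates. Cells were treated with each compound at 2 µM for 72 h, and viability was read by CellTiter-Glo luminescence. Values are normalised to the DMSO control (compound/DMSO) from three replicates; only the 5-HT-related subset of the 7315-compound library is given.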

Structure (SMILES)	cell viability
NCCc1c[nH]c2ccc(C(N)=O)cc12 [5-Carboxamidotryptamine maleate]	1.1
